Shown are actives, neighbours in structure and some others; about 1.1% of the full set was active somewhere.
TrxR1 inh-1: blocks rat thioredoxin reductase 1; O89049; recombinant rTrxR1, NADPH fluorescence consumption, selenite substrate; Potency, µM (titrated, usually from 114 µM), usual class: inhibitors; actives 1% (n = 390,000); AID 588453; also: nearly all actives have a fitted effect of over 65% in size
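Rat TrxR1 (90 nM in the dispensed reagent) was pre-reduced with 400 uM NADPH for 5 min at room temperature, then incubated with compound for 15 min. After 400 uM selenite was added, NADPH fluorescence (Ex 340/Em 450 nm) was followed for 8 min.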
GALK inhibitor: inhibitors of human galactokinase; Purified GALK, Kinase-Glo residual ATP luminescence; AID 1868; actives 0.007% (n = 270,000); Potency, µM (doses to about 57.5 µM), usual class: inhibitors
Target sequence (P51570 whole entry, looked up): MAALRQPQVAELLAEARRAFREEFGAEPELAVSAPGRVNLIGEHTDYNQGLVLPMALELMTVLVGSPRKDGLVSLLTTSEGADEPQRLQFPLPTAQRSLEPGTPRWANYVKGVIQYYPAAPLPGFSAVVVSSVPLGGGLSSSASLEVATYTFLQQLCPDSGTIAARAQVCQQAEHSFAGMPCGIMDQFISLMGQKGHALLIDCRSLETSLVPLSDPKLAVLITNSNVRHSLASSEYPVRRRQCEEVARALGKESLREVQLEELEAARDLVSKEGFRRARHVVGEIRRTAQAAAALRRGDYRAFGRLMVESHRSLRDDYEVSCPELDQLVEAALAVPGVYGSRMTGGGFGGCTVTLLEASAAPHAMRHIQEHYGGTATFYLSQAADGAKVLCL
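Quantitative HTS: GALK 5 nM, ATP 35 uM, galactose 100 uM, 1 h room temperature, then luciferase-based ATP detection.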
PI4K2A block: inhibitors of human PI4K2A | actives 0.13% (n = 420,000) | Q9BTU6 | activity change, negative = inhibition, % at 76.9 µM | AID 1346378 | purified PI4K2A, ADP-Glo luminescence, 1 h; hits give low values; in the data active = activity change below about -50%; inconclusive = mostly about -30% to -49%
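PI4K2A activity was measured by ADP-Glo luminescence: enzyme (4 ug/mL stock) and phosphatidylinositol (1.2 mM stock) in Tris pH 7.5/MgCl2/EGTA/Triton X-100 buffer were reacted with ATP (300 microM stock) for one hour at ambient temperature.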
TrxR1 substrate: rat thioredoxin reductase 1 substrate activity | purified TrxR1 substrate turnover, NADPH consumption readout | actives 0.01% (n = 390,000) | O89049 | Potency, µM (doses to about 114 µM); also: nearly all actives have a fitted effect of over 50% in size
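Rat TrxR1, dispensed at 90 nM, was prereduced with 400 uM NADPH (final) for 5 min at ~22 deg C, then incubated with compound 15 min before 400 uM selenite. A first-read NADPH fluorescence drop versus no-compound background flagged substrates.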
HepG2 viability: HepG2 cytotoxicity, 72 h ATP readout | shares compounds with TrxR1 inh-1 | HepG2 viability, ATP luminescence (CellTiter-Glo), 72 h | Potency, µM | actives 50% (n = 40) | AID 2447; calls by dose curve
GR counterassay: counter-screen for TrxR1 inhibitors: human glutathione reductase inhibition; shares compounds with TrxR1 inh-1; purified GR, DTNB reduction absorbance 405 nm kinetic; activity change, negative = inhibition, % at 57.1 µM; 55 tested, under 10 active; AID 652020
TrxR1 inh-2: blocks rat thioredoxin reductase 1 in hit validation. Potency, µM, actives largely listed as inhibitors. shares compounds with TrxR1 inh-1. recombinant TrxR1, NADPH fluorescence consumption, selenite substrate. actives 50% (n = 55)
TrxR1 insulin MOA: inhibits TrxR1-driven insulin reduction; actives 20% (n = 55); TrxR1 Trx-coupled insulin reduction, NADPH absorbance 340 nm; Potency, µM; AID 652037; shares compounds with TrxR1 inh-1;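 active = compounds with a measured potency under 100 micromolar; inconclusive = filed, but no rule given; inactive = potency at or above that, or unmeasurable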
TrxR1 inh-3: rat thioredoxin reductase 1 inhibition, DTNB assay | shares compounds with TrxR1 inh-1 | purified TrxR1, DTNB reduction, A412 | Potency, µM | actives 90% (n = 55) | AID 652256;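 active = a half-inhibiting concentration could be measured and was below 100 µM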
Numbers stand for hits; . = inactive; ? = inconclusive; / = not tested or not shown. Unless noted, calls follow the shape of the dose curve; as a rule, active = well fitted curve in the direction sought with a large enough effect; inconclusive = small, poorly fitted or top-dose-only effect, or another doubt; inactive = no such curve, though single readings can be large; an effect the other way counts as inactive or inconclusive.

SMILES	TrxR1 inh-1	GALK inhibitor	PI4K2A block	TrxR1 substrate	others
Cc1cc(C)c2c(CC(=O)N(Cc3ccc(N(C)C)cc3)Cc3ccco3)coc2c1	.	/	.	.
Cc1cccc(-c2nc(CSCC(=O)NCCc3ccc(Cl)cc3)c(C)o2)c1	.	/	.	.
O=C(C1CCCCC1)N1CCC(c2nc3ccccc3[nH]2)CC1	.	.	.	.
Cc1c(Cl)cccc1NC(=O)c1cc(S(=O)(=O)N2CCCCC2)cn1C	.	/	.	.
CC(C)OC(=O)CN1C(=O)S/C(=C/c2ccc(N3CCCCC3)o2)C1=O	?	.	.	.
CC[C@]1(c2ccccc2)C(=O)N(C(=O)OC)N1C(=O)OC	?	/	.	.
CCC(OC(=O)c1ccc(S(C)(=O)=O)c([N+](=O)[O-])c1)C(=O)NC1C2CC3CC(C2)CC1C3 (stereo not given)	/	/	.	/	HepG2 viability=7.6µM
C[C@@H]1CC=C[C@H]2[C@H]1C(=O)N(Cc1ccccc1)[C@H]2c1ccc2ccccc2c1Br	15.8µM	.	.	.	GR counterassay=.;TrxR1 inh-2=5.32;TrxR1 insulin MOA=.;TrxR1 inh-3=0.95µM
COC(=O)C1=C(C)N(CCc2c[nH]c3ccccc23)C(=O)/C1=C\N(C)C	10µM	.	.	.	GR counterassay=.;TrxR1 inh-2=9.47;TrxR1 insulin MOA=36µM;TrxR1 inh-3=0.122µM
CCc1ccc(S(=O)(=O)/N=C2\C=C(NS(=O)(=O)c3ccccc3)C(=O)c3ccccc32)cc1	?	.	-50.1	.
C[C@@H]1C[C@H]2[C@@H]3CCC4=CC(=O)C=C[C@]4(C)[C@@]3(F)C(O)C[C@]2(C)[C@@]1(O)C(=O)CO (stereo not given in full)	.	/	/	.
CC(OC(=O)c1ccc(S(C)(=O)=O)c([N+](=O)[O-])c1)C(=O)NC1C2CC3CC(C2)CC1C3 (stereo not given)	/	/	.	/	HepG2 viability=8.2µM
Cc1ccc2c(c1)-c1c(cnn1CC(=O)NCCc1ccccc1F)CO2	/	/	.	/
CCOc1ccc(CC2NCCc3cc(OCC)c(OCC)cc32)cc1OCC (stereo not given)	50µM	.	.	.
O=C(NC(=S)Nc1ccc(N2CCOCC2)cc1)c1cccc(Cl)c1	10µM	.	.	.	GR counterassay=.;TrxR1 inh-2=5.32;TrxR1 insulin MOA=.;TrxR1 inh-3=2.56µM
Cc1ccc(N=Cc2cccc(O)c2O)c(C)c1	31.6µM	.	/	.
COc1ccc(OCCCCn2c(C3CC(=O)N(c4cccc(Cl)c4)C3)nc3ccccc32)cc1 (stereo not given)	.	/	.	.
O=C(COC(=O)c1ccc([N+](=O)[O-])o1)Nc1ccc2c(c1)OC(F)(F)O2	/	/	.	/
Cc1ccc(C2C(C(=O)c3cc4ccccc4o3)=C(O)C(=O)N2CCN2CCOCC2)cc1 (stereo not given)	44.7µM	.	.	.	GR counterassay=?;TrxR1 inh-2=?;TrxR1 insulin MOA=.;TrxR1 inh-3=0.333µM
CCC(C)(C)n1nnnc1C(c1ccc(O)c(OC)c1)N1CCc2ccccc2C1 (stereo not given)	0.0794µM	.	.	.	GR counterassay=.;TrxR1 inh-2=0.336;TrxR1 insulin MOA=.;TrxR1 inh-3=0.011µM
COc1ccc(NS(=O)(=O)c2cc(Br)cc3c2N(C(=O)C2CC2)CC3)cc1OC	.	/	.	.
S=C(Nc1ccc(N2CCOCC2)cc1)Nc1ccc2nc(-c3ccco3)c(-c3ccco3)nc2c1	2.5µM	.	?	.
Cc1cc(S(=O)(=O)c2ccc([N+](=O)[O-])cn2)ccc1Br	0.112µM	/	.	.	GR counterassay=.;TrxR1 inh-2=0.119;TrxR1 insulin MOA=35µM;TrxR1 inh-3=0.011µM
CCOc1ccc(-c2csc(NC(=O)c3cccc(N4C(=O)CCC4=O)c3)n2)cc1	.	/	.	.
CCOC(=O)/C(=C/c1c(C)n(C)c2ccc([N+](=O)[O-])cc12)C(C)=O	45µM	.	.	.
SMILES	TrxR1 inh-1	GALK inhibitor	PI4K2A block	TrxR1 substrate	others
Cc1ccc2sc(N(CCCN(C)C)C(=O)CCS(=O)(=O)c3ccccc3)nc2c1C	17.8µM	.	.	.
CC1CCN(C(=O)COC(=O)c2ccc(S(C)(=O)=O)c([N+](=O)[O-])c2)CC1	/	/	/	/	HepG2 viability=20µM
O=C(NC(=S)Nc1cccc([N+](=O)[O-])c1)c1ccco1	.	.	.	.
O/N=C(/CI)c1ccc2ccccc2c1	?	/	/	.
O=C(/C=C/c1ccc(O)cc1)c1ccc(NC2=C(N3CCCCC3)C(=O)c3ccccc3C2=O)cc1	45µM	.	?	.
O=C(CCC(=O)CCN1CCCCC1)CCN1CCCCC1	1.8µM	.	.	.
CCOc1ccc(C(=O)N2CCC(c3ccncc3)CC2)cc1	.	/	.	.
Cc1ccc(C)c(S(=O)(=O)ON2C(=O)c3ccccc3C2=O)c1	3.2µM	.	.	.
CC(=O)Nc1cccc(NC(=O)c2c(-c3ccccc3)c(-c3ccccc3)nn(C)c2=O)c1	.	/	.	.
O=C1N/C(=C/c2ccc(N3CCOCC3)o2)C(=O)N1c1ccccc1	7.08µM	.	.	.	GR counterassay=.;TrxR1 inh-2=2.12;TrxR1 insulin MOA=.;TrxR1 inh-3=2.11µM
Fc1ccc(/C=C2\CCCC3=C2Nc2ncnn2C3c2ccc(F)cc2)cc1 (stereo not given)	0.708µM	.	.	.	GR counterassay=.;TrxR1 inh-2=2.99;TrxR1 insulin MOA=.;TrxR1 inh-3=0.249µM
Clc1ccc(-c2nnc(-c3ccc(Br)cc3)c(N3CCSCC3)n2)cc1	.	.	.	.
O=C(Nc1cccc(S(=O)(=O)NC2=NCCC2)c1)c1cc(-c2ccco2)nc2ccccc12	?	.	?	.
O=C(Nc1ccccc1)c1ccc2nc(-c3ccco3)c(-c3ccco3)nc2c1	3.98µM	.	-51.2	.	GR counterassay=.;TrxR1 inh-2=3.77;TrxR1 insulin MOA=.;TrxR1 inh-3=1.61µM

Screening results (PubChem)
